Screening results from PubChem.
Only some compounds are listed: those with a hit (about 2.2% of all), similar ones and a draw of the others.
Platelet DG rel: inhibitors of platelet dense granule secretion, primary screen, cell-based, MLPCN, human platelets. AID 1663, 2009. inhibition, %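 (compounds screened at 7.5 µM in platelet-rich plasma)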. human platelet-rich plasma, SFLLRN dense granule ATP release, luminescence. hit rate 0.22% among 300,000;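 active = mean replicate score, as percent of positive control, at or above 50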
CHT block: inhibitors of human choline transporter CHT | High affinity choline transporter 1 (Homo sapiens), Q9GZV3 | hit rate 0.86% among 310,000 | AID 488975, 2010 | CHT-expressing cells, membrane potential dye, choline response; hits give low values | B-score at 10 µM;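 active = B-score over 3 SD under the library average, and starting fluorescence ratio not unusually high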;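 also: choline stimulus applied at its EC90 after an EC20 pre-addition; B-score computed on integrated fluorescence ratio after choline addition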
Target sequence (Q9GZV3 whole entry, looked up): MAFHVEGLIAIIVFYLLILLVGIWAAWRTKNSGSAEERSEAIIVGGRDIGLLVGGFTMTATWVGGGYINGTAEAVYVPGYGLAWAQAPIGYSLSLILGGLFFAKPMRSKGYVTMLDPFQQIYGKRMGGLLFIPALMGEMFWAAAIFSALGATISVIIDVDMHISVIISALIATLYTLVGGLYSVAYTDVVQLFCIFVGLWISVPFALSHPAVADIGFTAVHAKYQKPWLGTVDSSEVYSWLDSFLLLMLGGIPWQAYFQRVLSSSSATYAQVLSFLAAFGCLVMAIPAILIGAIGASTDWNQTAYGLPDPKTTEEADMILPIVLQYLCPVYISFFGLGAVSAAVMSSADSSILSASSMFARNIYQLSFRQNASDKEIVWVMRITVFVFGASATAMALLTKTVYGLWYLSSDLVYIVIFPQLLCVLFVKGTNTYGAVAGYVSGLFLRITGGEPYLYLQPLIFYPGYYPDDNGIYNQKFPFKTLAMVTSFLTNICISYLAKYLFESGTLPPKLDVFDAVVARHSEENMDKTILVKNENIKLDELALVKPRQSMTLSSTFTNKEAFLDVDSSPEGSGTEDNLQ
AI-2 QS mod: Vibrio harveyi AI-2 quorum sensing modulators, primary screen, JMH597 strain, luminescence/OD600 ratio; Vibrio harveyi JMH597 AI-2 luminescence/OD600 ratio, 9 h; hits give low values; strain lacks LuxN and CqsS sensors; 0 = neutral-control median; activity change, % at 7.5 µM; hit rate 0.4% among 300,000; in the data active = activity change below about -75%, passing the limit was not always enough;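 also: luminescence divided by OD600 gain over 9 h not by final OD600 alone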
HIF activator: HIF pathway transcriptional activators, primary screen, cell-based, U2OS HRE-luciferase, luminescence; U2OS HRE-luciferase reporter; normalized: DMSO 0%, desferrioxamine 100%; AID 1910, 2009; hit rate 0.32% among 300,000; activation, % at 7.5 µM (by protocol);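 active = mean activation of at least 10% of the iron chelator positive control signal, with at least half of replicates also reaching 10%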
VLA-4 inh: inhibition in human VLA-4 binding assay, primary screen, VLA-4 allosteric modulator project, MLPCN library, flow cytometry, VLA-4 expressing cells | ligand binding flow cytometry | inhibition, % (about 7 µM as worked out from the volumes in the protocol) | hit rate 0.2% among 330,000 | AID 2557, 2010; in the data active = inhibition above about 50%
CHT PAM: CHT positive allosteric modulators, primary screen, cell-based, membrane potential dye, choline EC20 | CHT-expressing cells; hits give high values; LV-AA mutant CHT in HEK293 cells | High affinity choline transporter 1 (Homo sapiens), Q9GZV3 | hit rate 0.49% among 310,000 | AID 488977, 2010 | B-score at 10 µM;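 active = initial fluorescence not abnormally high and integrated response B-score, plate-corrected, over 3 SD above library mean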
CHT act confirm: CHT activators, confirmation, cell-based, membrane potential dye, duplicate | activation, % at 10 µM | shares compounds with CHT PAM | CHT-expressing cells, membrane potential dye fluorescence (FDSS); % of choline EC20–EC90 response window; HEK293 expressing CHT LV-AA mutant; choline added at its EC20 | hit rate 91% among 2,500;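 active = primary screen active, with duplicate mean activation above negative control mean plus 3 SD, cut at about 11% in these data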
HEK293 MP dye: membrane potential response in parental HEK293 cells, counter-screen for CHT activator project, cell-based, membrane potential dye; shares compounds with CHT PAM; membrane potential dye fluorescence (FDSS); measured after EC20 choline addition; ratio readout change at 10 µM, hits read low; hit rate 62% among 2,500; AID 623908, 2012;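 active = duplicate-averaged ratio beyond 3 SD from buffer wells, up or down, though filed actives are nearly all decreases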
A number is an active result; . = inactive; / = not tested or not shown.

SMILES	Platelet DG rel	CHT block	AI-2 QS mod	HIF activator	VLA-4 inh	CHT PAM	CHT act confirm	HEK293 MP dye
CC1CCN(C(=O)CN2C(=O)NC3(CCC(C)CC3)C2=O)CC1 (stereo not drawn)	/	/	/	/	.	/	/	/
O=C(c1nc2ccccn2c1CN1CCCC(O)C1)N1CCN(C2CCCCC2)CC1 (stereo not drawn)	.	.	.	.	.	.	75	-57
Cc1nn(CC(=O)N(C)C)c(=O)c2ccccc12	.	.	.	.	.	.	/	/
COc1ccc(CNC(=O)C(c2ccco2)N(C(=O)c2snc(C(N)=O)c2N)c2cccc(OC)c2)cc1 (stereo not drawn)	.	.	/	.	.	.	/	/
CNC(=S)Nc1cc(S(=O)(=O)Nc2cc(Cl)ccc2Cl)ccc1N1CCCC1	.	.	.	.	.	.	14.4	.
Cc1ccc2[nH]c3c(c2c1)CCN1C(=O)OC(C)(C)C31C (stereo not drawn)	.	.	.	.	.	.	/	/
CCOC(=O)c1sc2ncnc(N3CCN(C)CC3)c2c1C	.	.	.	.	.	.	29.8	-40.7
COCCNc1cc(C)nc2c3c(C)cc(C)nc3nn12	.	.	.	.	.	.	55.2	-64.5
N#Cc1c(NC(=O)CCn2cnc3ccccc3c2=O)oc(-c2ccccc2)c1-c1ccccc1	.	.	.	.	.	.	.	.
CCCn1c(=O)c2ccccc2n2c(SCCNCCO)nnc12	.	.	.	.	.	9.1	57.3	-51.5
Cc1ccc(S(=O)(=O)N2CCOCC2)cc1NC(=O)COC(=O)Cc1ccccc1	/	/	/	/	.	/	/	/
CN1CCN(c2nc(C#N)cc(-c3ccccc3)n2)CC1	.	.	.	.	.	.	23	-23
Cc1cc(C)nc(NC(=O)C(c2ccccc2)c2ccccc2)c1	.	.	.	.	.	6.9	40	-35
O=C(CCNC(=O)c1ccc([N+](=O)[O-])cc1)Nc1cccc(S(=O)(=O)N2CCOCC2)c1	/	/	/	/	.	/	/	/
CCCCn1c(N)c(N(CC(C)C)C(=O)CSCC(=O)Nc2ccc(OC)cc2)c(=O)[nH]c1=O	.	.	.	.	.	.	.	.
CCN1CCN(C(=S)Nc2ccc3nc(N4CCN(C)CC4)cc(C)c3c2)CC1	.	.	.	.	.	6.9	41	-34
COc1ccc(CCCC(=O)NCCc2ccccc2)cc1	.	.	.	.	.	.	/	/
CC(=O)c1ccc(N2C(=NC(=O)CCc3ccccc3)SC3CS(=O)(=O)CC32)cc1 (stereo not drawn)	.	.	.	.	.	.	/	/
Cc1cc(C)nc(SCc2cn3c(C)cccc3n2)n1	.	.	.	.	.	6.8	44	-53
Cc1ccc(C)c(S(=O)(=O)Nc2ccc(C(=O)NCC(c3ccco3)N3CCCCC3)cc2)c1 (stereo not drawn)	.	.	.	.	.	.	/	/
CCn1c(=O)c2sccc2n(Cc2cc(C(=O)OC)ccc2OC)c1=O	.	.	.	.	.	.	35.6	.
COC(=O)c1cc2c(=O)n3ccccc3nc2n(Cc2cccnc2)c1=N	.	.	.	.	.	6.8	40	-55
CCc1ccc(OCC(=O)N/N=C/c2cc([N+](=O)[O-])ccc2N2CCOCC2)cc1	.	.	.	.	.	.	23	.
O=C(NC1CCCCC1)C(c1cccs1)N(Cc1cccs1)C(=O)c1ccco1 (stereo not drawn)	.	.	.	.	.	.	29	.
N/C(=N\O)c1ccc([N+](=O)[O-])s1	.	.	.	.	.	.	/	/
SMILES	Platelet DG rel	CHT block	AI-2 QS mod	HIF activator	VLA-4 inh	CHT PAM	CHT act confirm	HEK293 MP dye
CCCn1c(N)c(C(=O)CN2CCN(S(=O)(=O)c3cccc(Cl)c3)CC2)c(=O)[nH]c1=O	/	/	/	/	.	/	/	/
O=C(OCC(=O)N1CCCCCC1)c1ccc[nH]c1=O	/	/	/	/	.	/	/	/
COc1ccc(OCCn2c(=N)n(CCO)c3ccccc32)cc1	.	.	.	.	.	.	/	/
COc1ccc(C(=O)C[n+]2cc(Br)cc3ccccc32)cc1[N+](=O)[O-]	.	.	.	.	.	.	31	-38
Cc1ccc(-c2nnn(CC(=O)N(C)C3CCCCC3)n2)o1	.	.	.	.	.	.	/	/
CCOc1nc(N=C(N)N)nc2c(C)cccc12	.	.	.	.	.	6.6	54	-60
CN(C)CCN(Cc1ccccc1)S(=O)(=O)c1ccc2c(c1)n(C)c(=O)c(=O)n2C	.	.	.	.	.	12.1	73.9	-81.2
CCN1CCc2c(sc(N)c2C#N)C1	.	.	.	.	.	.	37	-39
COc1ccc(C2CC(c3ccccc3)=NN2C(=O)CN2CCN(Cc3ccccc3)CC2)cc1 (stereo not drawn)	.	.	.	.	.	.	/	/
CCCCc1c(CCC)c(=N)c2ccccc2n1C	.	.	.	.	.	9.44	64.6	-26
NC(=O)NC(CC(=O)NNC(=O)c1ccccn1)c1ccccc1Cl (stereo not drawn)	/	/	/	/	.	/	/	/
Cc1ccccc1NC(=O)CCC(=O)N/N=C/c1cccnc1	.	.	.	.	.	.	/	/
CCC(O)(CC)C(=O)N/N=C/c1cc(Br)cc(Br)c1O	.	.	.	.	.	.	14.1	.
O=C1CCCCC/C1=N/Nc1ccc(OCc2ccccc2)cc1	.	.	.	.	.	.	/	/
CN1CCN(CC(O)COc2ccc(Cl)cc2)CC1 (stereo not drawn)	.	.	.	.	.	.	/	/
Clc1ccc(COn2c(-c3ccccc3)nc3ccccc32)cc1	.	.	.	.	.	6.45	25.6	.
O=c1c2ccccc2nc2n1C(CSCc1ccc(Cl)cc1)CS2 (stereo not drawn)	.	.	.	.	.	8.2	11	.
Cc1ccc(S(=O)(=O)NCC(=O)OCC(=O)NC(=O)c2cccn2C)cc1	.	.	.	.	.	.	/	/
C/C(=N\NC(=O)C(N)=O)c1cccc([N+](=O)[O-])c1	.	.	.	.	.	.	/	/
CCN1CCN(C(=S)Nc2ccc3nc(N4CCN(CC)CC4)cc(C)c3c2)CC1	.	.	.	.	.	.	27	-37
CC(C)N(C(=O)COC(=O)[C@@H]1CC(O)CN1S(=O)(=O)c1ccc(C(C)(C)C)cc1)C(C)C (stereo partly drawn)	.	.	.	.	.	7.15	.	.
CCOC(=O)N1CCN(C(=O)c2ccc3nc(N4CCCCC4)sc3c2)CC1	.	.	.	.	.	.	/	/
CC(NC(=O)CCNS(=O)(=O)c1ccc2c(c1)oc(=O)n2C)c1ccccc1 (stereo not drawn)	.	.	.	.	.	.	/	/
